From PubChem BioAssay (Tox21)
Inconclusive results are not listed. Entries that show only a call come without a potency. Values without a mark were called inactive. Calls of active or inactive are those of the source. Calls come from the whole dose curve.

The molecules below were run against D(2) dopamine receptor (Homo sapiens) (UniProt P14416) (assay: Dopamine D2 receptor (DRD2) small molecule agonists, cell-based qHTS assay (AID 1963594; note: nearly all actives have a fitted effect of over 35% in size)). Conditions: HEK293-DRD2 cAMP HTRF, agonist mode, 30 min; series mostly up to 92.4 µM; activation: at the top concentration.
Chain of D(2) dopamine receptor (Homo sapiens) (P14416 whole entry, looked up): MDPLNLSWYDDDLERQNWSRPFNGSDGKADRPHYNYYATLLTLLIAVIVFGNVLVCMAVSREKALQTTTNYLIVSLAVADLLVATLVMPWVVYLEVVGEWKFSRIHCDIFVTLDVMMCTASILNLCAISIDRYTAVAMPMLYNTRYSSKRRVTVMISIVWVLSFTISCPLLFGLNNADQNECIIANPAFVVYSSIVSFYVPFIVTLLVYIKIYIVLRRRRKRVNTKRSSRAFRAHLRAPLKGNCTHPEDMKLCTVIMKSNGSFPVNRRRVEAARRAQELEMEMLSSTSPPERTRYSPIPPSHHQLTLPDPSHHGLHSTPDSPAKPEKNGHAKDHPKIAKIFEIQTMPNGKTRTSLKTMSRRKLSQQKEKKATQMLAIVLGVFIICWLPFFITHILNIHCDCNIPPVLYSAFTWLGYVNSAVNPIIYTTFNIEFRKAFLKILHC
Source text: National Center for Advancing Translational Sciences [NCATS]
Division of Preclinical Innovation [DPI]
U.S. Environmental Protection Agency [EPA]
National Institutes of Environmental Health Sciences [NIEHS]
National Toxicology Program [NTP]
U.S. Food and Drug Administration [FDA]
DRD2 is the D2 subtype of the dopamine receptor, which is coupled to Gi subtype of G protein-coupled receptor. This G protein-coupled receptor inhibits adenylyl cyclase activity. The DRD2-HEK293 cell line stably expressing D2 dopamine receptor can be used for screening agonists and antagonists of interactions between D2 and its ligands. The Hek293-DRD2 cAMP assay is based on HTRF technology. It measures changes of cAMP accumulation in response to Gi coupled GPCR activation or inhibition.
Tox21 Assay Protocol Summary:
DRD2-Hek293 cells were dispensed at 600 cells/3uL/well in 1536-well white plates using a Multidrop Dispenser. After the assay plates were incubated at a 37 C/5% CO2 incubator for 24 h, 1 uL of Ro20-1724 at final concentration of 0.1 mM was transferred to the assay plate by a Flying Reagent Dispenser. Following Ro20-1724 addition, 23 nL of compound dissolved in DMSO, positive controls or DMSO only was added to the assay plates via Wako pintool station. The assay plates were incubated at room temperature for 10 min. Next, 1 uL of NKH477 at 200nM was added into the plates. After the assay plates were incubated at room temperature for an additional 30 min, 2.5 ul/well of cAMP-d2 and 2.5 ul/well of anti-cAMP-cryptate were added respectively into the assay plates using a Flying Reagent Dispenser. The plates were incubated at room temperature for 1 h. The fluorescence intensity in the plates was measured at 340 nm excitation and 665 & 620 nm emission by an Envision plate reader.
C=CCSSCC=C was tested, and the “activation” value was 1.64%. With COP(=S)(OC)Oc1ccc([N+](=O)[O-])cc1 the Potency was “inactive”. In the case of CCCCCCCCCCCCCCCCn1cc[n+](C)c1, the Potency is reported as “inactive”. For CCCCOC(=O)COC(=O)c1ccccc1C(=O)OCCCC, the Potency was “inactive”. With COC[C@H](C)N(C(=O)CCl)c1c(C)csc1C the “activation” value was 2.95%. ClC1(Cl)C2(Cl)C3(Cl)C4(Cl)C(Cl)(Cl)C5(Cl)C3(Cl)C1(Cl)C5(Cl)C24Cl (stereo not given) was tested, and the “activation” value was 5.74%. O=C(O)C(F)(F)C(F)(F)C(F)(F)C(F)(F)C(F)(F)C(F)(F)C(F)(F)C(F)(F)F was tested, and the “activation” value was 4.24%. With O=S(=O)(c1ccc(Cl)cc1)c1cc(Cl)c(Cl)cc1Cl the Potency was “inactive”. Cc1cc(N=Nc2ccccc2C)ccc1N was tested, and the Potency was “inactive”. For CCOC(=O)C(c1c(O)c2ccccc2oc1=O)c1c(O)c2ccccc2oc1=O, the “activation” value was -1.47% [at 42.5 µM]. With CC(NC(C)(C)C)C(=O)c1cccc(Cl)c1 (stereo not given) the Potency was “inactive”. For O=Cc1ccco1, the Potency was “inactive”. In the case of N#CCc1ccccc1, the “activation” value is reported as 0.121%. ClCCBr was tested, and the Potency was “inactive”. For c1ccc2c(c1)-c1cccc3cccc-2c13, the Potency was “inactive”. For CCCBr, the “activation” value was -3.42%. With COc1cc(N)c(Cl)cc1C(=O)NC1CN2CCC1CC2 (stereo not given) the “activation” value was -23.6% [at 42.5 µM]. With NCCOS(=O)(=O)O the “activation” value was 7.94%. Cc1ccccc1N was tested, and the Potency was “inactive”. In the case of CCN(CCO)CCO, the “activation” value is reported as -0.296%. In the case of CC[n+]1ccccc1, the Potency is reported as “inactive”. For ClCc1ccccn1, the Potency was “inactive”. C[C@H]1C(=O)O[C@@H]2CCN3CC=C(COC(=O)[C@](C)(O)[C@]1(C)O)[C@H]23 was tested, and the Potency was “inactive”. For O=C(Nc1ccc(Br)cc1)c1cc(Br)cc(Br)c1O, the Potency was “inactive”. With O=NN1CCCC1 the Potency was “inactive”. In the case of CCC(C)Cl (stereo not given), the “activation” value is reported as 0.161%. With C=CC(C)=O the “activation” value was -5.6%. In the case of CC(C)C1(C)N=C(c2nc3ccccc3cc2C(=O)O)NC1=O (stereo not given), the Potency is reported as “inactive”. In the case of CCCCON=O, the “activation” value is reported as -0.205%. For CCN(CC)C(=O)C(C)Oc1cccc2ccccc12 (stereo not given), the Potency was “inactive”. With Cc1ccc(-c2nc3ccc(C)cn3c2CC(=O)N(C)C)cc1 the “activation” value was 20.3% [at 42.5 µM]. For NC(=S)c1c(Cl)cccc1Cl, the “activation” value was -0.125%. OC[C@@H](O)[C@H]1O[C@@H]2O[C@H](C(Cl)(Cl)Cl)O[C@@H]2[C@H]1O was tested, and the Potency was “inactive”. For CC(COc1ccc(Oc2ccccc2)cc1)Oc1ccccn1 (stereo not given), the “activation” value was -19.4%. With O=[N+]([O-])c1c(Cl)c(Cl)c(Cl)c(Cl)c1Cl the Potency was “inactive”. For Nc1ccc(-c2ccccc2)cc1, the Potency was “inactive”. For COc1cc2c(cc1OC)[C@@]13CCN4CC5=CCO[C@H]6CC(=O)N2[C@H]1[C@H]6[C@H]5C[C@H]43, the “activation” value was 9.57%. CN(C)C(=S)SSC(=S)N(C)C was tested, and the Potency was “inactive”. Cc1ccc(N)c(C)c1 was tested, and the Potency was “inactive”. In the case of O=[N+]([O-])c1ccc(Cl)cc1, the Potency is reported as “inactive”.
